In the supplement of paper PMC10849652:
The full data set covers some 8,800 targets. This sample favours those with a hit. About 0.5% of all pairs of compound and target were hits.

How the values were obtained:
Experiment in all cases: log2 fold change, soluble protein after heating vs DMSO (PISA); higher = thermal stabilisation; K562 lysate, 10 uM; active = over 0.2 and 3.5 SD of the protein, either way, in both replicates (recomputed)
lapatinib = compound: CS(=O)(=O)CCNCc1ccc(-c2ccc3ncnc(Nc4ccc(OCc5cccc(F)c5)c(Cl)c4)c3c2)o1 [lapatinib]
Outline: (§1)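 K562 pellets were dounce-homogenised in PBS pH 7.4 with 1 mM MgCl2, and the crude extract at 1 mg/mL protein was treated with 10 μM compound for 30 min. Aliquots were heated for 3 min across 48°C-58°C, pooled, and brought to 0.5% NP-40 at 4°C; soluble protein was the supernatant after 21,000xg for 90 min. Soluble protein was quantified by TMTpro 16plex LC-MS/MS with channel sums equalised, and reported as log2 fold change in thermal stability against DMSO controls, with values from duplicates.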

pictilisib = compound: CS(=O)(=O)N1CCN(Cc2cc3nc(-c4cccc5[nH]ncc45)nc(N4CCOCC4)c3s2)CC1 [pictilisib]
Outline: as §1

crizotinib = compound: C[C@@H](Oc1cc(-c2cnn(C3CCNCC3)c2)cnc1N)c1c(Cl)ccc(F)c1Cl [crizotinib]
Outline: as §1

[1] = compound: C[C@H](C1=CC=C(C=C1)C(=O)NC2=C3C=CNC3=NC=C2)N
Outline: as §1

duvelisib = compound: C[C@H](Nc1ncnc2nc[nH]c12)c1cc2cccc(Cl)c2c(=O)n1-c1ccccc1 [duvelisib]
Outline: as §1

gandotinib = compound: Cc1cc(Nc2cc(CN3CCOCC3)c3nc(C)c(Cc4ccc(Cl)cc4F)n3n2)n[nH]1 [gandotinib]
Outline: as §1

tozasertib = compound: Cc1cc(Nc2cc(N3CCN(C)CC3)nc(Sc3ccc(NC(=O)C4CC4)cc3)n2)n[nH]1 [tozasertib]
Outline: as §1

doramapimod = compound: Cc1ccc(-n2nc(C(C)(C)C)cc2NC(=O)Nc2ccc(OCCN3CCOCC3)c3ccccc23)cc1 [doramapimod]
Outline: as §1

bafetinib = compound: Cc1ccc(NC(=O)c2ccc(CN3CC[C@H](N(C)C)C3)c(C(F)(F)F)c2)cc1Nc1nccc(-c2cncnc2)n1 [bafetinib]
Outline: as §1

[2] = compound: Cc1cccc(CC(=O)N2CCc3c2ccc(-c2cn(C)c4ncnc(N)c24)c3F)n1
Outline: as §1

Measured: log2 fold change

SLC20A1 (UniProt Q8WUM9)
inactive: lapatinib -0.002 | pictilisib -0.065 | crizotinib -0.009 | [1] 0.016 | duvelisib 0.038 | gandotinib -0.016 | tozasertib -0.006 | doramapimod 0.042 | bafetinib -0.075 | [2] -0.013

SLC12A6 (UniProt Q9UHW9)
inactive: lapatinib 0.037 | pictilisib -0.046 | crizotinib -0.025 | [1] 0.008 | duvelisib 0.015 | gandotinib -0.028 | tozasertib -0.002 | doramapimod 0.027 | bafetinib -0.011 | [2] 0.034

SNW1 (UniProt Q13573)
inactive: lapatinib 0.019 | pictilisib -0.002 | crizotinib 0.002 | [1] 0.155 | duvelisib -0.018 | gandotinib -0.037 | tozasertib -0.01 | doramapimod -0.002 | bafetinib -0.002 | [2] -0.007

SPATS2 (UniProt Q86XZ4)
inactive: lapatinib 0.027 | pictilisib -0.119 | crizotinib 0.09 | [1] -0.016 | duvelisib 0.048 | gandotinib 0.145 | tozasertib -0.062 | doramapimod -0.126 | bafetinib -0.206 | [2] -0.164

SH3BP5L (UniProt Q7L8J4)
inactive: lapatinib 0.006 | pictilisib -0.004 | crizotinib -0.01 | [1] -0.05 | duvelisib 0.001 | gandotinib 0.031 | tozasertib 0.098 | doramapimod -0.044 | bafetinib 0.001 | [2] 0.015

SLC25A38 (UniProt Q96DW6)
Chain of UniProt Q96DW6 (Q96DW6 whole entry, looked up): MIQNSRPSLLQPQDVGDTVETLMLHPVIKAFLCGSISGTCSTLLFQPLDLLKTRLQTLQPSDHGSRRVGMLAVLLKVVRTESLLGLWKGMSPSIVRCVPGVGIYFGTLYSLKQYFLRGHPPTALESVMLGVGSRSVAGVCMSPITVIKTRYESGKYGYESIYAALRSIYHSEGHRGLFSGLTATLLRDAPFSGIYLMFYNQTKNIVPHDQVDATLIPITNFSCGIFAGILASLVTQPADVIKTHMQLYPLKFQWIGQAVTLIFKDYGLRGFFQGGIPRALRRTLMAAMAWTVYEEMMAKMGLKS
inactive: lapatinib -0.093 | pictilisib -0.026 | crizotinib -0.044 | [1] -0.072 | duvelisib 0.173 | gandotinib -0.055 | doramapimod -0.024 | bafetinib -0.025 | [2] 0.112
active: tozasertib 0.391

SYF2 (UniProt O95926)
inactive: lapatinib 0.026 | pictilisib 0.003 | crizotinib -0.008 | [1] -0.023 | duvelisib -0.144 | gandotinib 0.055 | tozasertib -0.066 | doramapimod 0.04 | bafetinib -0.026 | [2] -0.016

SLC27A2 (UniProt O14975)
Chain of UniProt O14975 (O14975 whole entry, looked up): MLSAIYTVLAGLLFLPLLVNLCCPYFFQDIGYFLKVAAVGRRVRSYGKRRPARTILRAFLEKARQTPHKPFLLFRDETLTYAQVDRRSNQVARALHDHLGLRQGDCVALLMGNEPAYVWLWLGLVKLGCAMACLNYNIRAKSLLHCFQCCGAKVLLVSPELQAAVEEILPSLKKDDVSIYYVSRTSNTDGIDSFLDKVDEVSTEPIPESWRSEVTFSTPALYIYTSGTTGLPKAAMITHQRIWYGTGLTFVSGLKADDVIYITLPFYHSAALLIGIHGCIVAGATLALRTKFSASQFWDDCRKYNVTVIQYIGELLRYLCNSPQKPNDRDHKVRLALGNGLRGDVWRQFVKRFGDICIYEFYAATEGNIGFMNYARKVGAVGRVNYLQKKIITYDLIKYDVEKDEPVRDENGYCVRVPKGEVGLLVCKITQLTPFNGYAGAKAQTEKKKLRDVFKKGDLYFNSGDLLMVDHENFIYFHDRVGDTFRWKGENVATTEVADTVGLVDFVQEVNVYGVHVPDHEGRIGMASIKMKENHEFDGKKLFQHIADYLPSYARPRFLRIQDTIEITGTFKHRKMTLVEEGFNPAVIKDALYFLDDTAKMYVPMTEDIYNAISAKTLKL
inactive: lapatinib 0.063 | pictilisib -0.049 | crizotinib -0.092 | [1] -0.067 | duvelisib 0.031 | gandotinib 0.286 | tozasertib 0.117 | doramapimod 0.064 | bafetinib 0.015 | [2] -0.014

SH3BP2 isoform 4 (UniProt P78314)
inactive: lapatinib -0.135 | crizotinib -0.021 | [1] 0.01 | duvelisib 0.053 | gandotinib -0.02 | doramapimod 0.057 | bafetinib -0.105 | [2] 0.123
active: pictilisib -0.41

SLC30A9 (UniProt Q6PML9)
active: [2] 0.312
inactive: lapatinib -0.007 | pictilisib -0.054 | crizotinib -0.043 | [1] -0.423 | duvelisib 0.048 | gandotinib 0.008 | tozasertib -0.003 | doramapimod 0.036 | bafetinib -0.161

SNX6, A0A0A0MRI2
inactive: lapatinib -0.008 | pictilisib 0.018 | crizotinib -0.062 | [1] 0.2 | duvelisib 0.003 | gandotinib -0.134 | tozasertib 0.022 | doramapimod -0.012 | bafetinib -0.04 | [2] -0.088

SOAT1 (UniProt P35610)
inactive: lapatinib 0.027 | pictilisib -0.004 | crizotinib -0.022 | [1] -0.079 | duvelisib -0.016 | gandotinib 0.005 | tozasertib 0.009 | doramapimod 0.157 | bafetinib 0.029 | [2] 0.141

SMARCAD1 isoform 2 (UniProt Q9H4L7)
inactive: lapatinib -0.005 | pictilisib -0.015 | crizotinib -0.073 | [1] -0.019 | duvelisib -0.013 | gandotinib -0.044 | tozasertib 0.018 | doramapimod 0.003 | bafetinib -0.045 | [2] 0.008

SMG7 (UniProt Q92540)
Chain of UniProt Q92540 (Q92540 whole entry, looked up): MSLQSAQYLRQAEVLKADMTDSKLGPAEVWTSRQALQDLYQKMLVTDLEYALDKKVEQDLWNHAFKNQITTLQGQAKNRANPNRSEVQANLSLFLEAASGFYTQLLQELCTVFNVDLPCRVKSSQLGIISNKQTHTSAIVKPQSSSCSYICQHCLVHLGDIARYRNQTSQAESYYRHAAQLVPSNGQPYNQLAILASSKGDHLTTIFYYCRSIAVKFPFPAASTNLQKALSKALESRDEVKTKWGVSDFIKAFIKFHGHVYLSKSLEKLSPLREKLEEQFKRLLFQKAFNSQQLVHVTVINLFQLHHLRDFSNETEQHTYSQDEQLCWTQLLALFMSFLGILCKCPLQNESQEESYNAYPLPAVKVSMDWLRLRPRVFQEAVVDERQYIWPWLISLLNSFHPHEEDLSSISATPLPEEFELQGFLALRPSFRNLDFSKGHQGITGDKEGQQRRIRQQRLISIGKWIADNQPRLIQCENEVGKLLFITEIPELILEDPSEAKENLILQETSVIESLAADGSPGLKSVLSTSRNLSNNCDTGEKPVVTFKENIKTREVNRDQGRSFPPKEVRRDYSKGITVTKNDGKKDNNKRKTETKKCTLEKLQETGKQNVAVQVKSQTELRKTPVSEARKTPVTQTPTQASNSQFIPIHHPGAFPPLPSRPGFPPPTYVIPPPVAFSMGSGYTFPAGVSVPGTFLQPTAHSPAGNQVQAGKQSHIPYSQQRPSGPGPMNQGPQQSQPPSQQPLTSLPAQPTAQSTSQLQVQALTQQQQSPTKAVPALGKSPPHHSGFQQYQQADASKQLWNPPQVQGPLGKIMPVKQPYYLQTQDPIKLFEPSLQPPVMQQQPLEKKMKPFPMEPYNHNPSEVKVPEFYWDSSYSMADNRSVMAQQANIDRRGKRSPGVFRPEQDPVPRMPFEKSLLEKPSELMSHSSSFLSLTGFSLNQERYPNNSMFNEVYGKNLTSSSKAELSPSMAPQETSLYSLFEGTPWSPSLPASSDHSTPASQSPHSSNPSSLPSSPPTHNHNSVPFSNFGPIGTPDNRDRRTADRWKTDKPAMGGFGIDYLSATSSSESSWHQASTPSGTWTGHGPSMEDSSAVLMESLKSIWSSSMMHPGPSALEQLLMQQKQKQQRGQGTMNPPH
active: doramapimod -0.257
inactive: lapatinib 0.101 | pictilisib 0.1 | crizotinib 0.043 | [1] -0.035 | duvelisib 0.026 | gandotinib -0.018 | tozasertib 0.026 | bafetinib -0.008 | [2] 0.022

SMAP2 (UniProt Q8WU79)
inactive: lapatinib -0.017 | pictilisib -0.164 | crizotinib 0.102 | [1] 0.031 | duvelisib -0.008 | gandotinib -0.008 | tozasertib 0.054 | doramapimod -0.019 | bafetinib 0.051 | [2] -0.032

STN1 (UniProt Q9H668)
inactive: lapatinib 0.128 | pictilisib -0.201 | crizotinib -0.068 | [1] -0.235 | gandotinib -0.212 | tozasertib -0.059 | doramapimod -0.101 | bafetinib -0.176 | [2] -0.028

SLC11A2 isoform 3 (UniProt P49281)
inactive: lapatinib 0 | pictilisib -0.014 | crizotinib -0.004 | [1] -0.052 | duvelisib -0.025 | gandotinib 0.033 | tozasertib -0.08 | doramapimod -0.018 | bafetinib 0.035 | [2] 0.036

SP1 (UniProt P08047)
Chain of UniProt P08047 (P08047 whole entry, looked up): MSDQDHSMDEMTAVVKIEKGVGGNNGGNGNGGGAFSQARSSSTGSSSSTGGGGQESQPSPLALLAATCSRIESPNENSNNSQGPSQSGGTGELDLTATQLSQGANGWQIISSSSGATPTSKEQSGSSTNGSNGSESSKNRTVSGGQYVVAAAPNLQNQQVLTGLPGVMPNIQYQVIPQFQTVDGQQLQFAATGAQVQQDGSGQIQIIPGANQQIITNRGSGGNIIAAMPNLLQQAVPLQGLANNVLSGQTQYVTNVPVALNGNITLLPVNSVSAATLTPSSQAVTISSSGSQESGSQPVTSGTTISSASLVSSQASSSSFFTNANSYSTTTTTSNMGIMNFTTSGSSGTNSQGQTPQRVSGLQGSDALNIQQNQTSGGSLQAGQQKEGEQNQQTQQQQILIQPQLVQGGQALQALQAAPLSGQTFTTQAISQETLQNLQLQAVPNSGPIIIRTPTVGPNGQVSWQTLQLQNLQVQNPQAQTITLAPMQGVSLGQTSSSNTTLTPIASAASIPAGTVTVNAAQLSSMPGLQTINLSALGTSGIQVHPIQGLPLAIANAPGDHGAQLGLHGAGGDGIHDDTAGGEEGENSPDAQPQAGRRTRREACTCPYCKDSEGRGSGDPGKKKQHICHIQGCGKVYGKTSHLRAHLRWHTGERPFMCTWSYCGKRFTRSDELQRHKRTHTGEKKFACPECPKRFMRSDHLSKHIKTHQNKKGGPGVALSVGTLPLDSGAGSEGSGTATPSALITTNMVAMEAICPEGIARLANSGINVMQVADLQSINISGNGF
inactive: lapatinib 0.077 | pictilisib 0.009 | crizotinib 0.022 | [1] -0.024 | duvelisib -0.063 | gandotinib 0.056 | tozasertib -0.049 | doramapimod 0.095 | bafetinib -0.027 | [2] 0.031

SLC25A17 (UniProt O43808)
active: [1] -0.303
inactive: lapatinib -0.033 | pictilisib 0.015 | crizotinib -0.052 | duvelisib 0.029 | gandotinib 0.072 | tozasertib -0.069 | doramapimod 0.007 | bafetinib -0.066 | [2] 0.085

SLC25A32 (UniProt Q9H2D1)
Chain of UniProt Q9H2D1 (Q9H2D1 whole entry, looked up): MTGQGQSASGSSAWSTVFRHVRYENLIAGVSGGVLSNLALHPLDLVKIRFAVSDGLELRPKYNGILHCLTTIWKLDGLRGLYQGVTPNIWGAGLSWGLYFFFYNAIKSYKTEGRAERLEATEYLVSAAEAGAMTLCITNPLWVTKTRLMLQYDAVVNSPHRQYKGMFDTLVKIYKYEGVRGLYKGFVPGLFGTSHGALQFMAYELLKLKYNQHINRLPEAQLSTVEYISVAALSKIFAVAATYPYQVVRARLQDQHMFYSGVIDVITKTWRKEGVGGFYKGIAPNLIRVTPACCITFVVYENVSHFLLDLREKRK
inactive: lapatinib -0.032 | pictilisib -0.005 | crizotinib -0.017 | [1] -0.151 | duvelisib -0.014 | gandotinib 0.098 | tozasertib -0.038 | doramapimod -0.019 | bafetinib -0.022 | [2] 0.1

STARD3 isoform 3 (UniProt Q14849)
Chain of UniProt Q14849 (Q14849 whole entry, looked up): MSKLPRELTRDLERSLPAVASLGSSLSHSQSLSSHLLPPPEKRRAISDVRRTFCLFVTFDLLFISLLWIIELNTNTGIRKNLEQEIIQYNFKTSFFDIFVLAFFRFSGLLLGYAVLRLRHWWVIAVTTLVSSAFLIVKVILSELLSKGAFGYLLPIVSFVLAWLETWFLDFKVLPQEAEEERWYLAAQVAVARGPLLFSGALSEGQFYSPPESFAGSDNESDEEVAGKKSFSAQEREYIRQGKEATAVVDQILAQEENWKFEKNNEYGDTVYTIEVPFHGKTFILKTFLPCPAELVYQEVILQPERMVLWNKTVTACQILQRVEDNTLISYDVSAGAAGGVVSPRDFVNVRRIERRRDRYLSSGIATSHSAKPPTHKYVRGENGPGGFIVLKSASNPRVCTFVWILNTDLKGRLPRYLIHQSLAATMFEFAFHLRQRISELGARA
inactive: lapatinib -0.094 | pictilisib -0.087 | crizotinib -0.024 | [1] -0.072 | duvelisib -0.005 | gandotinib 0.027 | tozasertib -0.075 | doramapimod 0.021 | bafetinib -0.209 | [2] 0.084

SULT1A1 (UniProt P50225)
Chain of UniProt P50225 (P50225 whole entry, looked up): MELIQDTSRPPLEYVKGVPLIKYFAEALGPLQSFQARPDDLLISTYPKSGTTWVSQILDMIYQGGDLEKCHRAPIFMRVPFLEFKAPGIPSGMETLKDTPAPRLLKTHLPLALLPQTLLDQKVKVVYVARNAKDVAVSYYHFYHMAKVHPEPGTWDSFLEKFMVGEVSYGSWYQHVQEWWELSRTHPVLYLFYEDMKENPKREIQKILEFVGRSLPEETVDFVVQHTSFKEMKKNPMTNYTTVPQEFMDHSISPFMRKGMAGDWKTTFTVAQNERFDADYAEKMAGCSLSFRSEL
inactive: lapatinib 0.023 | pictilisib -0.052 | crizotinib -0.074 | [1] -0.014 | duvelisib -0.009 | gandotinib -0.023 | tozasertib -0.002 | doramapimod -0.037 | bafetinib -0.025 | [2] 0.046

SMTN isoform 6 (UniProt P53814)
inactive: lapatinib 0.103 | pictilisib -0.042 | crizotinib -0.012 | [1] -0.06 | duvelisib 0.033 | gandotinib 0.032 | tozasertib 0.019 | doramapimod 0.006 | bafetinib 0.059 | [2] 0.028

SLC16A1 (UniProt P53985)
Chain of UniProt P53985 (P53985 whole entry, looked up): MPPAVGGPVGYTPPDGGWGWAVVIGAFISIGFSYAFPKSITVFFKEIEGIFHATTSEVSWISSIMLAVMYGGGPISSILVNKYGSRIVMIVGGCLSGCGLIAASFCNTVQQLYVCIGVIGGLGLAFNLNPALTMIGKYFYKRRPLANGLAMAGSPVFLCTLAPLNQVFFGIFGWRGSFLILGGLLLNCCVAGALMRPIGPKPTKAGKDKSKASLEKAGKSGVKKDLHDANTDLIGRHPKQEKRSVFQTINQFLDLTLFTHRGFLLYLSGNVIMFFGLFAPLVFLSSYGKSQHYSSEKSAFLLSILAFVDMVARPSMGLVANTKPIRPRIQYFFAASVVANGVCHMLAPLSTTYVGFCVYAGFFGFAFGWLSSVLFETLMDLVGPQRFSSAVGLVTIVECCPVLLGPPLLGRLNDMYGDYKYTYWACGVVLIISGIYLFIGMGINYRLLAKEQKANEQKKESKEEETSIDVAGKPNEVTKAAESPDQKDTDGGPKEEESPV
inactive: lapatinib -0.009 | pictilisib 0.019 | crizotinib 0.006 | duvelisib -0.011 | gandotinib 0.22 | tozasertib -0.008 | doramapimod -0.017 | bafetinib -0.041
active: [1] -0.341 | [2] 0.246

SIX5 (UniProt Q8N196)
active: gandotinib -0.48
inactive: lapatinib -0.105 | pictilisib 0.015 | crizotinib -0.075 | [1] 0.22 | duvelisib 0.039 | doramapimod 0.143 | bafetinib -0.009 | [2] -0.306

SH3BGRL2 (UniProt Q9UJC5)
active: [1] 0.342
inactive: lapatinib 0.021 | pictilisib 0.012 | crizotinib -0.025 | duvelisib -0.007 | gandotinib -0.116 | tozasertib -0.078 | doramapimod 0.021 | bafetinib -0.058 | [2] -0.184

STK26 (UniProt Q9P289)
Chain of UniProt Q9P289 (Q9P289 whole entry, looked up): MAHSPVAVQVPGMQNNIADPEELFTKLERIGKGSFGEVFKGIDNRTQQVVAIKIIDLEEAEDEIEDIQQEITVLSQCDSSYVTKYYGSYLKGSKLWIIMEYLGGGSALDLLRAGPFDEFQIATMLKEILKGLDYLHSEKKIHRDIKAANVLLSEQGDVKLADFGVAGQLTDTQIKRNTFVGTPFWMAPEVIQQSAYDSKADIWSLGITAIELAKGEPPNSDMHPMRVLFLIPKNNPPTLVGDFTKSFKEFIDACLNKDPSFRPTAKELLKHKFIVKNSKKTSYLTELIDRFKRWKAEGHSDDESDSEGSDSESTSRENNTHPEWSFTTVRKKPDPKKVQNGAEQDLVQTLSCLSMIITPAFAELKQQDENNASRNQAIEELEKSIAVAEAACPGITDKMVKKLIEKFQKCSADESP
inactive: lapatinib -0.011 | pictilisib 0.024 | crizotinib 0.007 | [1] -0.003 | duvelisib 0.005 | gandotinib 0.061 | tozasertib 0.005 | doramapimod -0.036 | bafetinib -0.015 | [2] -0.004

SMIM1 (UniProt B2RUZ4)
Chain of UniProt B2RUZ4 (B2RUZ4 whole entry, looked up): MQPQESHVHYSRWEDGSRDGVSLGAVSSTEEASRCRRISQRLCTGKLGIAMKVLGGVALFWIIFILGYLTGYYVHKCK
inactive: lapatinib 0.098 | pictilisib -0.028 | crizotinib -0.106 | [1] 0.121 | gandotinib 0.106 | tozasertib -0.019 | doramapimod 0.034 | bafetinib -0.021 | [2] 0.011

SNUPN (UniProt O95149)
inactive: lapatinib 0.026 | pictilisib -0.083 | crizotinib -0.03 | [1] -0.009 | gandotinib -0.036 | tozasertib 0.023 | doramapimod -0.002 | bafetinib -0.061 | [2] 0.006

SMC6 (UniProt Q96SB8)
inactive: lapatinib -0.051 | pictilisib -0.06 | crizotinib -0.026 | [1] -0.039 | duvelisib 0.034 | gandotinib -0.002 | tozasertib 0.004 | doramapimod -0.011 | bafetinib 0.007 | [2] 0.029

SSNA1 (UniProt O43805)
inactive: lapatinib 0.012 | pictilisib -0.015 | crizotinib 0.138 | [1] 0.003 | duvelisib -0.038 | gandotinib 0.061 | tozasertib 0.045 | doramapimod 0.019 | bafetinib -0.014 | [2] -0.034
